This experiment concerns FaDu. Description: mitochondrial oxygen consumption rate normalised to cell number, Z score vs plate DMSO wells; higher = higher oxygen consumption (negative = OCR reduction). The note with it: treatment time 24 h, assay medium: 5 mM glucose, 5 mM pyruvate, 4 mM glutamine. The method, then: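 Secondary screen: FaDu cells were incubated 24 h with the top 130 primary hits at 0.08, 0.4, 2 or 10 uM. Mitochondrial-specific OCR (basal minus antimycin A) was measured on a Seahorse XF96 in medium with 5 mM glucose, 5 mM pyruvate and 4 mM glutamine and normalised to Hoechst cell number. OCR score = (OCR - mean of plate DMSO wells) / SD of plate DMSO wells. Three repeats.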

These results are taken from the supplement of paper PMC4962491.

± gives the standard deviation of the averaged measurements.
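Further: compound exposure in DMEM (4 mM L-glutamine, 5 mM glucose), antimycin A injected at 2 µM after the basal reading and its residual OCR subtracted from basal.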

Regarding `CCCCC(CC)CN1CN(CC(CC)CCCC)CC(C)(N)C1` (stereo not given), the “mitochondrial oxygen consumption rate normalised” value was 1.53 ± 1.5 (0.08 µM), 0.568 ± 0.56 (0.4 µM), 0.773 ± 1.7 (2 µM) and -5.24 ± 1.7 (10 µM).
For `CC(=O)[C@H]1CC[C@H]2[C@@H]3CCC4=CC(=O)CC[C@]4(C)[C@H]3CC[C@]12C`, the “mitochondrial oxygen consumption rate normalised” value is, setting by setting: (0.08 µM) -0.339 ± 1.3; (0.4 µM) 0.321 ± 0.92; (2 µM) -0.631 ± 1.3; (10 µM) -1.18 ± 0.26.
For `Nc1ccc2cc3ccc(N)cc3nc2c1`, the “mitochondrial oxygen consumption rate normalised” value is 0.988 ± 0.79 (0.08 µM), 1.43 ± 0.73 (0.4 µM), -2.56 ± 1.5 (2 µM) and -6.68 ± 1.4 (10 µM).
For `C[C@]12CC[C@@H]3c4ccc(O)cc4CC[C@H]3[C@@H]1CC[C@@H]2OC(=O)CCC1CCCC1` the same measures were 0.0173 ± 1.4, 0.582 ± 0.51, 0.375 ± 0.83 and -0.125 ± 1.5.
With `CC(C)(C)CC(C)(C)c1ccc(OCCOCC[N+](C)(C)Cc2ccccc2)cc1`, the “mitochondrial oxygen consumption rate normalised” value is -0.0571 ± 1.2 (0.08 µM), 0.0149 ± 0.7 (0.4 µM), -6.66 ± 0.41 (2 µM) and -13 ± 0.41 (10 µM).
On to `O=C(O[C@H]1CN2CCC1CC2)N1CCc2ccccc2[C@@H]1c1ccccc1`, for which the “mitochondrial oxygen consumption rate normalised” value reads like this: (0.08 µM) 1.08 ± 2.1; (0.4 µM) 0.729 ± 0.44; (2 µM) 0.566 ± 1.2; (10 µM) -0.974 ± 1.9.
In the same order, the values of `N=C(NCCCCCCNC(=N)NC(=N)Nc1ccc(Cl)cc1)NC(=N)Nc1ccc(Cl)cc1` are 0.00962 ± 0.9, 1.64 ± 0.46, -0.184 ± 0.7 and -7.98 ± 0.44.
For `Cc1cc(C2CCCCC2)n(O)c(=O)c1` the same measures were -0.736 ± 1.4, 1.35 ± 1, -3.51 ± 0.86 and -3.81 ± 1.9.
Consider `C=C1CC[C@H](O)C/C1=C/C=C1\CCC[C@]2(C)[C@@H]([C@H](C)/C=C/[C@H](C)C(C)C)CC[C@@H]12`, for which the “mitochondrial oxygen consumption rate normalised” value is -1.49 ± 2.4 (0.08 µM), -0.211 ± 0.41 (0.4 µM), -1.83 ± 1.7 (2 µM) and -2.44 ± 1.9 (10 µM).
In the same order, the values of `CC(C)NCC(O)COc1ccc(CC(N)=O)cc1` (stereo not given) are 0.23 ± 1.7, 0.806 ± 0.77, 0.178 ± 1 and -0.73 ± 1.5.
